In the library only some 5.7% were active in any assay of this set; here they are far more common.
DAX1 inh-1: inhibitors of DAX1 repression of SF-1 activated StAR promoter. HEK293T StAR-luciferase reporter, SF-1/DAX-1 repression relief. inhibition, % at 6.8 µM. actives 1.1% (n = 370,000);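 active = inhibition above the mean over all tested compounds plus 3 SD, cut at about 3.6% in these data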;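 note: higher inhibition means more luminescence from relief of DAX-1 repression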
ssDAF-12 act: activators of S. stercoralis DAF-12 nuclear receptor | HEK293 ssDAF-12/GRIP1 lit1-tk-luc reporter, luminescence; % of 3 µM dafachronic acid response | AID 652126 | activation, % at 6.8 µM | actives 1% (n = 370,000);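 active = activation above the mean over all tested compounds plus 3 SD, cut at about 0.9% in these data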
AHR act: activates the human aryl hydrocarbon receptor. actives 2.5% (n = 320,000). AHR-responsive luciferase reporter cells, luminescence. activation, % at 5 µM. P35869; in the data active = activation above about 47%
hgDAF-12 ag: hgDAF-12 agonism, primary luciferase screen. activation, % at 6.8 µM. actives 1.8% (n = 370,000). HEK293 GAL4-hgDAF12 UAS-luciferase reporter, agonist luminescence; normalized to butyrate control;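 active = activation above a cutoff set at the mean of all screened compounds plus 3 SD, cut at about 10% in these data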
hcDAF12 agonist: activates DAF-12 receptor from parasite H. contortus | HEK293 hcDAF-12 lit1-tk-luc reporter, luminescence; 0% DMSO, 100% Δ7-dafachronic acid | activation, % at 6.8 µM | actives 1.4% (n = 370,000);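 active = activation above the mean of all tested compounds plus 3 SD, cut at about 5.5% in these data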
DAX1 inh-2: inhibits human nuclear receptor DAX1; P51843; HEK293 Gal4-DAX1 luciferase reporter, luminescence; inhibition, % at 6.75 µM; actives 0.99% (n = 340,000);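 active = inhibition above the mean over all tested compounds plus 3 SD, cut at about 4.2% in these data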;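 note: inhibition shows as a rise in luminescence from relieved DAX1 repression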
Target sequence (P51843 207-470 limits assumed): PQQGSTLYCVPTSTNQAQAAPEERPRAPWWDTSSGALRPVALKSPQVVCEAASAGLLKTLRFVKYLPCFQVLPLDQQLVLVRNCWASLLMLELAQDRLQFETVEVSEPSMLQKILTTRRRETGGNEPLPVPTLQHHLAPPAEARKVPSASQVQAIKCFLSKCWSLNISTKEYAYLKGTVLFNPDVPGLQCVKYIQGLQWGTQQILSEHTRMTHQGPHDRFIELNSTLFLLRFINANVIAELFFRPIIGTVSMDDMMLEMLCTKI
DAX1 inh confirm: confirmation of human DAX1 (NR0B1) inhibitors | actives 87% (n = 2,400) | inhibition, % at 6.8 µM | shares compounds with DAX1 inh-1 | AID 652134 | HEK293T StAR-promoter luciferase reporter, SF-1/DAX-1 repression;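 active = inhibition above the average of every tested compound plus 3 SD, cut at about 3.8% in these data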;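 note: active compounds raise luminescence by relieving repression of the StAR reporter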
Target sequence (P51843 whole entry, looked up): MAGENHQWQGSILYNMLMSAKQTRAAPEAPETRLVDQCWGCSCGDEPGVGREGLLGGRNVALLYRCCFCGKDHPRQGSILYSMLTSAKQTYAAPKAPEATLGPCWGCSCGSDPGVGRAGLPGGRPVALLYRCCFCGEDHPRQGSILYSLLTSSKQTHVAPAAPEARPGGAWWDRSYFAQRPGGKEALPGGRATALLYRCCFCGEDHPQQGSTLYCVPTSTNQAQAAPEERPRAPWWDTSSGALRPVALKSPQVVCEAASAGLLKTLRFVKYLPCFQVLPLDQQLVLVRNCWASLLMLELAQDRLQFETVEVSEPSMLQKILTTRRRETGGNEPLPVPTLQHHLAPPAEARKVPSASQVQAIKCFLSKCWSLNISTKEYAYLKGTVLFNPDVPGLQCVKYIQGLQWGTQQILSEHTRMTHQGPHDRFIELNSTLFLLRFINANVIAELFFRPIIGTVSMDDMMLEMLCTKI
SF1 AF2mut Luc: nonselective inhibitor or artifact in SF-1 mutant DAX1 counter-screen; inhibition, % at 6.8 µM; shares compounds with DAX1 inh-1; HEK293 StAR-luciferase, SF-1 AF2 mutant, luminescence; actives 78% (n = 2,400);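 active = inhibition above the mean of all tested compounds plus 3 SD, cut at about 3% in these data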
Large screens that a line does not name were inactive (follow-up assays come after a bar, where shown).

CC(Sc1nnc(-c2cccnc2)o1)C(=O)NC1CCCCC1 (stereo not drawn)	none
CCN(CC)S(=O)(=O)c1ccc(NC(=O)CCN2C(=O)C3CC=CCC3C2=O)cc1 (stereo not drawn)	DAX1 inh-1 5.2 | DAX1 inh confirm inactive | SF1 AF2mut Luc inactive
CCN(C(=O)COC(=O)CSc1ccc([N+](=O)[O-])cc1)C1CCS(=O)(=O)C1 (stereo not drawn)	none
Nc1cc(=O)[nH]c(=S)n1-c1ccccc1	none
CCN1CCN(c2ccc(NC(=O)c3cc4ccccc4cc3OC)cc2C)CC1	DAX1 inh-1 5.1, hgDAF-12 ag 11 | DAX1 inh confirm 7.0 | SF1 AF2mut Luc 3.1
CC1(C(=O)NCc2ccccc2)CN(S(C)(=O)=O)CC(=O)N1C1CCN(Cc2ccccc2)CC1 (stereo not drawn)	none (no result: AHR act, DAX1 inh-2)
Cc1ccnc2nc(C(=O)Nc3ccc4c(c3)OCO4)nn12	DAX1 inh-1 4.6 | DAX1 inh confirm 8.9 | SF1 AF2mut Luc 5.2
OC(CN1CCOCC1)Cn1c2ccccc2c2ccccc21 (stereo not drawn)	none
CN(C)S(=O)(=O)c1cccc(C(=O)N/N=C\c2ccccc2[N+](=O)[O-])c1	DAX1 inh-1 6.9, hgDAF-12 ag 11 (no result: AHR act, DAX1 inh-2) | DAX1 inh confirm 12 | SF1 AF2mut Luc 9.7
Cc1c(NC(=S)NC(=O)c2cc3ccccc3o2)cccc1C(=O)O	DAX1 inh-1 6.8 | DAX1 inh confirm 6.6 | SF1 AF2mut Luc 5.8
COc1ccc(/C=C2\Sc3ccc(C(=O)NCCCN4CCCC4)cc3N(C)C2=O)cc1OC	DAX1 inh-1 4.6 | DAX1 inh confirm 6.0 | SF1 AF2mut Luc inactive
Cc1ccc(CN2CC(N3CCCC3)CS2(=O)=O)cc1 (stereo not drawn)	none (no result: AHR act, DAX1 inh-2)
COC(=O)C1=C(C)N(C)C(=NCc2ccccc2C(F)(F)F)NC1c1cccc(F)c1 (stereo not drawn)	none (no result: AHR act, DAX1 inh-2)
CCCCNC(=O)C1c2ccccc2OCC(=O)N1CCOC (stereo not drawn)	none (no result: AHR act, DAX1 inh-2)
CC(=O)N(C)c1ccc(N=Nc2ccc3ncccc3c2)cc1	DAX1 inh-1 5.5, hgDAF-12 ag 12, hcDAF12 agonist 5.7 (no result: AHR act) | DAX1 inh confirm 10 | SF1 AF2mut Luc 3.7
CC1S/C(=N/N=C2CCCCC2)NC1=O (stereo not drawn)	none
CC(=O)Nc1cccc(-c2cccc3nccn23)c1	DAX1 inh-1 5.4 (no result: AHR act, DAX1 inh-2) | DAX1 inh confirm 5.6 | SF1 AF2mut Luc 3.7
COc1ccc(CCNC(=O)c2cccn2C)cc1	DAX1 inh-1 6.3 | DAX1 inh confirm 7.8 | SF1 AF2mut Luc 6.5
Cc1ccc(NC(=O)c2ccc(-c3cc(Cl)ccc3Cl)o2)c(C)c1	DAX1 inh-1 5.9 (no result: AHR act, DAX1 inh-2) | DAX1 inh confirm inactive | SF1 AF2mut Luc inactive
Cc1ccccc1OCCN1C(=O)c2ccccc2C1=O	none
COc1ccc(/C=C/c2cc(O)cc(O[C@@H]3O[C@H](CO)[C@@H](O)[C@H](O)[C@H]3O)c2)cc1O	DAX1 inh-1 5.2 (no result: AHR act, DAX1 inh-2) | DAX1 inh confirm 13 | SF1 AF2mut Luc 7.4
CC(C)C(=O)Nc1ccc(-c2nc3cccnc3o2)cc1	DAX1 inh-1 4.5, hgDAF-12 ag 13, hcDAF12 agonist 5.9 | DAX1 inh confirm 12 | SF1 AF2mut Luc 4.1
COc1ccc(Nc2nc(-c3cccnc3)cs2)c(OC)c1	none (no result: AHR act)
CC(=O)Nc1ccc(S(=O)(=O)N(C)CC(=O)OC(C)C(=O)N(C)Cc2ccccc2)cc1 (stereo not drawn)	none
O=C(C(=O)N1CCC(CNS(=O)(=O)c2ccc(F)cc2)CC1)c1cc2ccccc2o1	none (no result: AHR act, DAX1 inh-2)
COCCCn1c(SCc2nc3ccccc3c(=O)[nH]2)nc2ccccc2c1=O	none
COc1ccc(/C=N/Nc2ncccc2[N+](=O)[O-])c(OC)c1	DAX1 inh-1 5.0 | DAX1 inh confirm 15 | SF1 AF2mut Luc 8.9
CC(C)CCn1c(=O)c2sccc2n2c(CCCC(=O)N3CCC(N4CCCCC4)CC3)nnc12	DAX1 inh-1 4.7 | DAX1 inh confirm 4.6 | SF1 AF2mut Luc 4.1
CCN(c1ccc(OCC(=O)OCC(=O)c2c(N)n(C)c(=O)n(C)c2=O)cc1)S(=O)(=O)c1ccccc1	DAX1 inh-1 5.2 | DAX1 inh confirm inactive | SF1 AF2mut Luc inactive
O=C(N/N=C/c1cc(Br)c(O)c(Br)c1)c1cc2c(ccc3ccccc32)o1	DAX1 inh-1 5.2 (no result: AHR act) | DAX1 inh confirm inactive | SF1 AF2mut Luc inactive
COc1ccccc1CN(C)C[C@H]1OCc2cnnn2CCCC(=O)N([C@@H](C)CO)C[C@@H]1C	none (no result: AHR act)
O=C(O)c1cc(N/N=C/C=C/c2ccccc2)ccc1Cl	DAX1 inh-1 8.6 | DAX1 inh confirm 12 | SF1 AF2mut Luc 6.2
Cc1ccc2nc(SCC(=O)N3CCCC3)[nH]c2c1	DAX1 inh-1 4.8 | DAX1 inh confirm 12 | SF1 AF2mut Luc 6.1
Cc1cc(C)n(NC(=S)NC2CCCCC2)c(=O)c1C#N	none
COC(=O)[C@]12C[C@H](CC(=O)NCC34CC5CC(CC(C5)C3)C4)C(=O)N(Cc3ccccc3)C1=C[C@H](C(C)C)O[C@@H]2C1CC1	none (no result: AHR act, DAX1 inh-2)
C/C(=N/NC(=O)c1ccoc1C)c1ccc(NC(=O)C2CCCC2)cc1	DAX1 inh-1 6.1, hgDAF-12 ag 15, hcDAF12 agonist 6.0 | DAX1 inh confirm 5.3 | SF1 AF2mut Luc 4.2
CCN(CC)S(=O)(=O)c1ccc(C(=O)NCC2(N3CCOCC3)CCCCC2)cc1	DAX1 inh-1 4.6 | DAX1 inh confirm inactive | SF1 AF2mut Luc inactive
C=CCNC(=O)/C(C#N)=C/c1ccccc1OCc1ccc(C(=O)OC)cc1	none
Cc1ccc2nc(-c3cccc(Cl)c3)c(Cc3cccc(F)c3)n2c1	DAX1 inh-1 4.8 (no result: AHR act, DAX1 inh-2) | DAX1 inh confirm inactive | SF1 AF2mut Luc inactive
Nc1ccc2c(c1)C(=O)C(=O)c1ccccc1-2	none
Cc1cc(C)n2nc(C(=O)Nc3ccc4c(c3)OCCO4)nc2n1	DAX1 inh-1 6.0 | DAX1 inh confirm 5.6 | SF1 AF2mut Luc inactive
N#C/C(=N\Nc1cccc(F)c1)C(=N)N1CCCCCC1	DAX1 inh-1 6.8, ssDAF-12 act 1.7, hgDAF-12 ag 13, DAX1 inh-2 7.0 | DAX1 inh confirm 19 | SF1 AF2mut Luc 8.6
Cc1nc(N)sc1-c1csc(Nc2ccccn2)n1	none (no result: AHR act)
Cc1ccnc(Nc2ccc(CCO)cc2)n1	DAX1 inh-1 4.8, hgDAF-12 ag 11 (no result: AHR act, DAX1 inh-2) | DAX1 inh confirm 9.5 | SF1 AF2mut Luc 5.6
O=C(N/N=C/c1c[nH]c2ccccc12)c1ccc(Cl)cc1	none
O=C1c2ccccc2C(=O)N1CCOc1ccccc1Br	DAX1 inh-1 4.8 | DAX1 inh confirm 4.3 | SF1 AF2mut Luc inactive
O=C(Nc1ccc(Br)cc1Cl)c1ccc2c(=O)n3c(nc2c1)CCC3	DAX1 inh-1 5.1 | DAX1 inh confirm 5.2 | SF1 AF2mut Luc 2.9
Cc1ccc(C(=O)OCC(=O)N2CCNC2=O)c(C)c1	DAX1 inh-1 6.9 (no result: AHR act) | DAX1 inh confirm 7.1 | SF1 AF2mut Luc 5.9
C=CCn1c(SCC(=O)Nc2ccc(OC)cc2)nc2c([nH]c3ccccc32)c1=O	none
